Experimental findings from PubChem BioAssay (EPA / NIEHS) are described below.

Experiment [1] can be described thus: ATG_RORE_CIS: Attagene CIS-FACTORIAL HepG2 Assay for human RAR-related Orphan Receptor Element (RORE) (AID 2282959). The following applies: HepG2 Attagene cis-factorial RORE reporter, mRNA; actives raise or lower the signal. In short, it runs like this: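 Measured here: transcript induction of a cis-regulated reporter in HepG2 cells transiently transfected via FuGene 6. After 24 h, RNA was processed by RT-PCR and fluorescent capillary electrophoresis; DMSO defined baseline activity.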

A short description of experiment [2]: ATG_Sox_CIS: Attagene CIS-FACTORIAL HepG2 Assay for human SRY-box transcription factor (SOX) (AID 2282960). As to conditions: HepG2 Attagene cis-factorial SOX reporter, mRNA; actives raise or lower the signal. In short, it runs like this: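 Using transiently transfected HepG2 cells, reporter transcription driven by cis elements was assessed 24 h after dosing. Signal was fluorescence of capillary-separated RT-PCR products, with DMSO defining baseline activity.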

Experiment [3] concerns the target Transcription factor Sp1 (Homo sapiens) (UniProt P08047). Put plainly: ATG_Sp1_CIS: Attagene CIS-FACTORIAL HepG2 Assay for human Specificity Protein 1 (Sp1) (AID 2282961). The following applies: HepG2 Sp1 cis-reporter transcription, actives raise or lower the signal. In short, it runs like this:
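After transient transfection of HepG2 cells with cis-promoter reporter units and 24 h chemical treatment, reporter transcripts were quantified by RT-PCR and capillary electrophoresis fluorescence. Gain- and loss-of-signal fitted against DMSO.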

A short description of experiment [4]: ATG_SREBP_CIS: Attagene CIS-FACTORIAL HepG2 Assay for human Sterol Regulatory Element Binding (SREBP) (AID 2282962). The following applies: HepG2 Attagene cis-factorial SREBP reporter, mRNA; actives raise or lower the signal. The method in brief:
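Twenty-four hours after chemical dosing of transfected HepG2 cultures, reporter RNA was converted to cDNA, amplified, end-labelled with 6-FAM and resolved by capillary electrophoresis. Responses were fitted relative to DMSO.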

Experiment [5] deals with Signal transducer and activator of transcription 3 (Homo sapiens) (UniProt P40763). Put plainly: ATG_STAT3_CIS: Attagene CIS-FACTORIAL HepG2 Assay for human Signal Transducer and Activator of Transcription 3 (STAT3) (AID 2282963). As to conditions: HepG2, Attagene cis-factorial STAT3 reporter transcription; actives raise or lower the signal. The method in brief:
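Endogenous STAT3-responsive cis-element activity was read in transiently transfected HepG2 cells after 24 h treatment. Reporter transcripts were quantified via RT-PCR and capillary electrophoresis, with DMSO as negative control and bidirectional curve fitting.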

A short description of experiment [6]: ATG_TA_CIS: Attagene CIS-FACTORIAL HepG2 Assay for human TA Basal Promoter (AID 2282964). The following applies: HepG2 Attagene CIS-factorial TA basal promoter reporter; actives raise or lower the signal. In short, it runs like this:
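Multiplexed mRNA reporter assay, HepG2, 24 h. Reporter cDNA amplified, 6-FAM primer-extended, HpaI-cut, CE-sized; DMSO = negative control and baseline.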

Experiment [7] can be described thus: ATG_TCF_b_cat_CIS: Attagene CIS-FACTORIAL HepG2 Assay for human T-Cell-Factor with beta-catenin (TCF/b-cat) (AID 2282965). The following applies: HepG2 TCF/beta-catenin cis-reporter transcription, actives raise or lower the signal. In short, it runs like this:
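Endogenous TCF/LEF activity read as reporter transcript level via RT-PCR and capillary electrophoresis fluorescence in transfected HepG2, 24 h exposure; gain or loss of signal fitted against DMSO controls.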

The nature of experiment [8]: ATG_TAL_CIS: Attagene CIS-FACTORIAL HepG2 Assay for human TAL Basal Promoter (AID 2282966).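 Note: background control endpoint measuring basal TAL promoter reporter mRNA not a specific factor.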 The following applies: HepG2 Attagene cis-factorial TAL promoter reporter; actives raise or lower the signal. The method in brief:
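HepG2 cells transiently transfected with multiplexed cis-promoter reporter units, dosed 24 h. Reporter mRNA quantified by RT-PCR, 6-FAM labelling, HpaI digestion and capillary electrophoresis; TAL basal promoter serves as background control, fitted bidirectionally versus DMSO.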

Experiment [9] is described as follows: ATG_TGFb_CIS: Attagene CIS-FACTORIAL HepG2 Assay for human Transforming Growth Factor (TGF) (AID 2282967). The following applies: HepG2 Attagene CIS TGFb reporter, mRNA transcription; actives raise or lower the signal. In short, it runs like this:
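Transcript-level reporter readout: HepG2 transfectants, 24 h exposure, RNA to cDNA, reporter-specific PCR, fluorescent primer extension, capillary sizing against ROX standards. Gain- or loss-of-signal relative to DMSO.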

The nature of experiment [10]: ATG_VDRE_CIS: Attagene CIS-FACTORIAL HepG2 Assay for human Vitamin D Receptor Element (VDRE) (AID 2282968). The following applies: HepG2 VDRE cis-reporter transcription, actives raise or lower the signal. The method in brief:
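Reporter mRNA induction, quantified by capillary electrophoresis of fluorescently labelled RT-PCR products, was read 24 h after dosing HepG2 cells carrying transiently transfected cis-regulated reporter units; gain or loss relative to DMSO.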

Experiment [11] concerns the target Nuclear receptor subfamily 1 group I member 3 (Homo sapiens) (UniProt Q14994). Description: ATG_CAR_TRANS: Attagene TRANS-FACTORIAL HepG2 Assay for human Constitutive Androstane Receptor (CAR) (AID 2282969; active = hit-call score of the fitted dose curve at least 0.9, where 1 is the maximum;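 note: activators raise reporter mRNA above DMSO so AC50 marks induction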). The following applies: HepG2 Attagene TRANS-FACTORIAL CAR reporter. In short, it runs like this: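 Readout is reporter mRNA induction, quantified by fluorescent primer extension and capillary electrophoresis after RT-PCR. Cells were HepG2 transiently carrying chimeric NR-Gal4 constructs with GAL4-UAS reporters, treated for 24 h; activity scored upward from DMSO.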

For experiment [12], the target named is X-box-binding protein 1 (Homo sapiens) (UniProt P17861). Description: ATG_Xbp1_CIS: Attagene CIS-FACTORIAL HepG2 Assay for human X-box Binding Protein 1 (XBP1) (AID 2282972). The following applies: HepG2 XBP1 cis-element reporter, Attagene multiplex; actives raise or lower the signal. The method in brief:
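After a 24-hour chemical exposure of HepG2 cells carrying cis-regulated reporters, reporter mRNA levels are assessed. Quantification uses RT-PCR, 6-FAM labelling and capillary electrophoresis. Gain- or loss-of-signal is fitted against DMSO.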

Experiment [13] in a line: ATG_GAL4_TRANS: Attagene TRANS-FACTORIAL HepG2 Assay for GAL4 (Internal Marker) (AID 2282976; active = hit-call score of the fitted dose curve at least 0.9, where 1 is the maximum). The following applies: HepG2 Attagene TRANS GAL4 internal marker reporter. The method in brief: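 Background-control readout: GAL4-UAS reporter transcript in transiently transfected HepG2 cells after 24 h compound exposure. Measured by RT-PCR, 6-FAM primer extension, HpaI digest and capillary electrophoresis; gain-of-signal fit versus DMSO.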

In experiment [14] the target is Glucocorticoid receptor (Homo sapiens) (UniProt P04150). Description: ATG_GR_TRANS: Attagene TRANS-FACTORIAL HepG2 Assay for human Glucocorticoid Receptor (GR) (AID 2282978; active = hit-call score of the fitted dose curve at least 0.9, where 1 is the maximum;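 note: activators score as hits since higher reporter transcript over DMSO is fitted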). As to conditions: HepG2 Attagene TRANS GR reporter, mRNA transcription. In short, it runs like this:
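HepG2 transient transfection, multiple reporter units, GAL4-UAS under NR-GAL4 chimera control. 24 h treatment. Reporter mRNA by RT-PCR/CE fluorescence, DMSO as negative control.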

Experiment [15] addresses Androgen receptor (Homo sapiens) (UniProt P10275). Description: ATG_AR_TRANS: Attagene TRANS-FACTORIAL HepG2 Assay for human Androgen Receptor (AR) (AID 2282973; active = hit-call score of the fitted dose curve at least 0.9, where 1 is the maximum). The following applies: HepG2 Attagene TRANS-FACTORIAL AR reporter transcription. In short, it runs like this:
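HepG2 cells transiently transfected with AR-Gal4 chimera and GAL4-UAS reporter units; chemical exposure 24 h. Reporter mRNA quantified by RT-PCR with fluorescent labelling and capillary electrophoresis; gain-of-signal fitted against DMSO.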

For experiment [16], the target named is Bile acid receptor (Homo sapiens) (UniProt Q96RI1). Description: ATG_FXR_TRANS: Attagene TRANS-FACTORIAL HepG2 Assay for Farnesoid X Receptor (FXR) (AID 2282979; active = hit-call score of the fitted dose curve at least 0.9, where 1 is the maximum;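 note: hits raise reporter mRNA above DMSO so AC50 marks FXR activation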). As to conditions: HepG2 Attagene TRANS FXR-GAL4 reporter transcription. The method in brief: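 HepG2 cells were transiently transfected with GAL4-UAS reporters driven by chimeric NR-Gal4 proteins and dosed for 24 h. Reporter mRNA was quantified by RT-PCR, fluorescent labelling, HpaI digestion and capillary electrophoresis, with gain of signal scored versus DMSO.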
Chain of Bile acid receptor (Homo sapiens) (Q96RI1 whole entry, looked up, the tested form may be a part): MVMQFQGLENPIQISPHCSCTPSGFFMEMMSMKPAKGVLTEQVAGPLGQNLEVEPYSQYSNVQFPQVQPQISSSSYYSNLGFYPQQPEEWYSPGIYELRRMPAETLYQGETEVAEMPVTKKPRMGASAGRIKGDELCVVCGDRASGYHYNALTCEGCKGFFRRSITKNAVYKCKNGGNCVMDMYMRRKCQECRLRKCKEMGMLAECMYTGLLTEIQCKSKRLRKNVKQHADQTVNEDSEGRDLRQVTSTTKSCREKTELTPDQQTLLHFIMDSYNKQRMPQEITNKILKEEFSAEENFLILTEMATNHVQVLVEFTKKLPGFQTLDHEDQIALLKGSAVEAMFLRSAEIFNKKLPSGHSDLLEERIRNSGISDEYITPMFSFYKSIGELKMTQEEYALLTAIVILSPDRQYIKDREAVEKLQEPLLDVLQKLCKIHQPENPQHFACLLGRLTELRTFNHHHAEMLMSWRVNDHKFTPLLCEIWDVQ

Experiment [17] concerns the target Estrogen receptor (Homo sapiens) (UniProt P03372). Put plainly: ATG_ERa_TRANS: Attagene TRANS-FACTORIAL HepG2 Assay for human Estrogen Receptor alpha (ERa) (AID 2282970; active = hit-call score of the fitted dose curve at least 0.9, where 1 is the maximum). The following applies: HepG2 Attagene TRANS ERa GAL4 reporter, mRNA. The method in brief: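 HepG2 cells transiently transfected with multiplexed GAL4-UAS reporter units read out chimeric NR-Gal4 activity. After 24 h compound exposure, reporter mRNA was quantified by RT-PCR, 6-FAM labeling, HpaI digestion and capillary electrophoresis, relative to DMSO.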

Experiment [18] concerns the target Steroid hormone receptor ERR1 (Homo sapiens) (UniProt P11474). Description: ATG_ERRa_TRANS: Attagene TRANS-FACTORIAL HepG2 Assay for human Estrogen-Related Receptor alpha (ERRa) (AID 2282971; active = hit-call score of the fitted dose curve at least 0.9, where 1 is the maximum). As to conditions: HepG2 Attagene TRANS reporter, ERRa transactivation. In short, it runs like this: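 HepG2 cells transiently transfected with GAL4-UAS reporter units and chimeric NR-Gal4 constructs; after 24 hour compound incubation, reporter mRNA quantified by RT-PCR, fluorescent labelling and capillary electrophoresis, gain of signal versus DMSO.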

Inconclusive results are not listed. Where a structure was tested more than once in an assay, its records may differ in their call. Active and inactive are the calls of the source. Rule for the calls, unless noted: active = hit-call score of the fitted dose curve at least 0.9, where 1 is the maximum; inactive = score below 0.9.

Chain of X-box-binding protein 1 (Homo sapiens) (P17861 whole entry, looked up): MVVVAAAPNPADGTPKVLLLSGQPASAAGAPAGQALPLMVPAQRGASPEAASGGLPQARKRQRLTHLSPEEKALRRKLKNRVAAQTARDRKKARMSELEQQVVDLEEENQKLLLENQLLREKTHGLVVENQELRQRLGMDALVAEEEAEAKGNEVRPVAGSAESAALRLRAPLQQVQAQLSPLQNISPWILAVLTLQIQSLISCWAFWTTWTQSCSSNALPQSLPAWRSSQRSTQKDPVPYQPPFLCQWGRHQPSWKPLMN
Chain of Nuclear receptor subfamily 1 group I member 3 (Homo sapiens) (Q14994 whole entry, looked up, the tested form may be a part): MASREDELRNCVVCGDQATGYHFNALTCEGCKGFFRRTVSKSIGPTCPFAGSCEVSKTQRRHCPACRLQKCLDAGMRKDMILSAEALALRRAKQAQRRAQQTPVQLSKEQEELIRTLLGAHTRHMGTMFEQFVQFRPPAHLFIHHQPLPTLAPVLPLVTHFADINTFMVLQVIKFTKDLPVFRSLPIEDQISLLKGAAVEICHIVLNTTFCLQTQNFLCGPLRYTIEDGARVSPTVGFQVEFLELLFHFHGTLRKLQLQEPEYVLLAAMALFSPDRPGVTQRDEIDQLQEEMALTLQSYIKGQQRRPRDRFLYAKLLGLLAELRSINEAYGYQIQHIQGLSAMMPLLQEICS
Chain of Signal transducer and activator of transcription 3 (Homo sapiens) (P40763 whole entry, looked up): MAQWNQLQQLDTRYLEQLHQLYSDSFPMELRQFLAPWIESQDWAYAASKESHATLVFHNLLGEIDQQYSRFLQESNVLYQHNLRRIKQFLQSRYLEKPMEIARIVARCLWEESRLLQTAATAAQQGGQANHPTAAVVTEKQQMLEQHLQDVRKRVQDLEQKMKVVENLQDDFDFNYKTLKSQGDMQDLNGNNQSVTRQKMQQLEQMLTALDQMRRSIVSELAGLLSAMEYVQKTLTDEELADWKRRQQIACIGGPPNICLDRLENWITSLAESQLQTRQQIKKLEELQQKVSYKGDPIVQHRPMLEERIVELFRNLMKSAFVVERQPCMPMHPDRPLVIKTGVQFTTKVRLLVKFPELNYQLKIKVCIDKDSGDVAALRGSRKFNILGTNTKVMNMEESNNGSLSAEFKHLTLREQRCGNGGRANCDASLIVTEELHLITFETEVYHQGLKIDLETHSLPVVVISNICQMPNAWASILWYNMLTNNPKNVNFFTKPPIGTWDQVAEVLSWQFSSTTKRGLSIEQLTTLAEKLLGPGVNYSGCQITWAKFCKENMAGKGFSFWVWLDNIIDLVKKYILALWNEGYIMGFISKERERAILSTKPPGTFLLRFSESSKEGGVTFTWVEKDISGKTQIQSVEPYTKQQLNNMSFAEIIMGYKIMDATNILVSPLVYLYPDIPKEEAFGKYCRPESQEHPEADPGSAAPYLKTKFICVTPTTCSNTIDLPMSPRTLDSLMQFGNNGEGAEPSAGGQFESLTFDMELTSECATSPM
Chain of Glucocorticoid receptor (Homo sapiens) (P04150 whole entry, looked up, the tested form may be a part): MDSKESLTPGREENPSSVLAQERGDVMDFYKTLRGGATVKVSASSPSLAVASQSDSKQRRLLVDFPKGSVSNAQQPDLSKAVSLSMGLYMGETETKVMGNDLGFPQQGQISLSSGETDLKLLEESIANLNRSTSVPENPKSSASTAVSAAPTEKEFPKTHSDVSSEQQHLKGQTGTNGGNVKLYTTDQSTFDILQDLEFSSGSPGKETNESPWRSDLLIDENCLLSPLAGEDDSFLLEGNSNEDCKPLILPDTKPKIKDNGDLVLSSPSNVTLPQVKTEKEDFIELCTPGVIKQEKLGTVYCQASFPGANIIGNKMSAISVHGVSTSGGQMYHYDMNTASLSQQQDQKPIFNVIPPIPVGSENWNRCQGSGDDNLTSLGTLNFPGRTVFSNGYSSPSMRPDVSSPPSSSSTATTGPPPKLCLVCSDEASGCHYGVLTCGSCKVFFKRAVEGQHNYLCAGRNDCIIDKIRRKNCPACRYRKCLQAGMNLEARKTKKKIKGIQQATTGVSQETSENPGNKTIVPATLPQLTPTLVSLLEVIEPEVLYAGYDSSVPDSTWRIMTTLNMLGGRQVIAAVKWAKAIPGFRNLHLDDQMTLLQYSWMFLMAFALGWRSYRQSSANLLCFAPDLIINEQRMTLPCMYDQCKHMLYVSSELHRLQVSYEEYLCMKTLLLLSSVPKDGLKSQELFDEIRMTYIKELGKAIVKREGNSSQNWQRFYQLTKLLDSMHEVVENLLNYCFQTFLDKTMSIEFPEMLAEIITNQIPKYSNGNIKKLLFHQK
Chain of Transcription factor Sp1 (Homo sapiens) (P08047 whole entry, looked up): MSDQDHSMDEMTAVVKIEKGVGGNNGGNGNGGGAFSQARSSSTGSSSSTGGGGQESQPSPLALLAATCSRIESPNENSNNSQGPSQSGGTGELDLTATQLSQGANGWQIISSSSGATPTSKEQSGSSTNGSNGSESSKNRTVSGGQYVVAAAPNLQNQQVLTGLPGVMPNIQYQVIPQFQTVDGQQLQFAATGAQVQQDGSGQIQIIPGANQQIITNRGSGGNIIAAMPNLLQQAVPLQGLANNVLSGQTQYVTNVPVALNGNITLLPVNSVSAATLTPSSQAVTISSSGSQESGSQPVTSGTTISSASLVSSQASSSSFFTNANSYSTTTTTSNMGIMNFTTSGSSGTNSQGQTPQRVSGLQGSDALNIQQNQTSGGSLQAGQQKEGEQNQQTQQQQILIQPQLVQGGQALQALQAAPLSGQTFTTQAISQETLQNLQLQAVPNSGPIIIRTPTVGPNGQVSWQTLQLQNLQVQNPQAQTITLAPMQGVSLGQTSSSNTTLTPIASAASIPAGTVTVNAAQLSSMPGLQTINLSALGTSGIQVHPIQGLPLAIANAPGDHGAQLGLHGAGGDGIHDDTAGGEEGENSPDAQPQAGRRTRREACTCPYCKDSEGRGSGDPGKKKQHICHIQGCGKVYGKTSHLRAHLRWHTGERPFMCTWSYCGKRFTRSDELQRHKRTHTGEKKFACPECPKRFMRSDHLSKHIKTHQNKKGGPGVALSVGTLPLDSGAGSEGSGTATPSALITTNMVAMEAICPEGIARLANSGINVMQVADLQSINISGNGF
Chain of Estrogen receptor (Homo sapiens) (P03372 whole entry, looked up, the tested form may be a part): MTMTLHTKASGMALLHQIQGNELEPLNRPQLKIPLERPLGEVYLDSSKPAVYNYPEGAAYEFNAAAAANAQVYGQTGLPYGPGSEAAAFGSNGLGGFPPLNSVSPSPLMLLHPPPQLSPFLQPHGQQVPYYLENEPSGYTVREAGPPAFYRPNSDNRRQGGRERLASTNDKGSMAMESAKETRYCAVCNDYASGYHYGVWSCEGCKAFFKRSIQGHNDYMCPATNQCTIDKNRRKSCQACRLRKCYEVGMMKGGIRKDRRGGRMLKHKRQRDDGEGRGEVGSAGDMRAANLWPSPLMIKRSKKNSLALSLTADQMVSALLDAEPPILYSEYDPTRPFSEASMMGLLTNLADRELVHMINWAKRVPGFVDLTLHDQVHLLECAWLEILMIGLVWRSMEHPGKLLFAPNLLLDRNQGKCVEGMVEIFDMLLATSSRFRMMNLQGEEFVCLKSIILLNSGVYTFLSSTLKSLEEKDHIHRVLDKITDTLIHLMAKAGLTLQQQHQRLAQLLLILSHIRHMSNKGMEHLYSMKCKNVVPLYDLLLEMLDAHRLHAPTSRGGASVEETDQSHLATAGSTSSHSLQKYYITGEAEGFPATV
Chain of Androgen receptor (Homo sapiens) (P10275 whole entry, looked up, the tested form may be a part): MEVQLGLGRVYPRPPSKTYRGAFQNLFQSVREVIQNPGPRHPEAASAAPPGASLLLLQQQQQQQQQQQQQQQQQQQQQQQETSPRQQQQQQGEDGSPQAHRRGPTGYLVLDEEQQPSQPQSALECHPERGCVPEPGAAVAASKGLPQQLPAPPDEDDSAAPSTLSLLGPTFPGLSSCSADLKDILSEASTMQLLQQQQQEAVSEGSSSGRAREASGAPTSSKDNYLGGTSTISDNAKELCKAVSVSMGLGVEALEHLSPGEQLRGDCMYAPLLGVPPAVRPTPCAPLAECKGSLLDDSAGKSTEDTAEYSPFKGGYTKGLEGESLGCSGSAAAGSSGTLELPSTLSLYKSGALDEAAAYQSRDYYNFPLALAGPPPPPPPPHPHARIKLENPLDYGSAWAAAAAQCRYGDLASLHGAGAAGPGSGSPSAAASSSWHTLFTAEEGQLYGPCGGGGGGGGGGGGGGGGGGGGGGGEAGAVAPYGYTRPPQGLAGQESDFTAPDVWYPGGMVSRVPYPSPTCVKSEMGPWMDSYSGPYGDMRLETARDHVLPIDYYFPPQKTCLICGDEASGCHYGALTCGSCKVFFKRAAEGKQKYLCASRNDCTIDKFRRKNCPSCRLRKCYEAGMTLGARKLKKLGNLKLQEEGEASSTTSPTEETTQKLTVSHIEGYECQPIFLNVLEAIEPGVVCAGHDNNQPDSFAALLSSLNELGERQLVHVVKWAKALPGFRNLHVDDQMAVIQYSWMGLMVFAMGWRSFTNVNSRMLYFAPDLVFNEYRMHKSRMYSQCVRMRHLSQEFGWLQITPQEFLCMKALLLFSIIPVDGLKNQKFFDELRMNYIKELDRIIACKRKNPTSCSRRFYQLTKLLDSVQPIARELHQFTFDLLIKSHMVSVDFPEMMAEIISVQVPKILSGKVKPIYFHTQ

As for `CCOP(=S)(OCC)SCSc1cc(Cl)ccc1Cl`, the compound was called inactive in experiment [1], in experiment [2], in experiment [3], in experiment [4], in [5] and in experiment [6]. Moreover, the result in experiment [7], in [8], in [9], in experiment [10], in experiment [11] and in experiment [12] was inactive. For the same compound, the result in experiment [13] and in [14] was inactive.

Regarding `CC[N+](CC)(CC)CC`, the result in experiment [1], in experiment [2], in experiment [3], in experiment [4], in experiment [5] and in [6] was inactive. Further, the call in experiment [7], in experiment [8], in experiment [9], in experiment [10], in [11] and in [12] was inactive. In addition, the compound was called inactive in [13] and in experiment [14]. Further, in [9], the AC50 (usually the concentration at which the activity in the assay is half-maximal) was 1.07 µM (active).

Regarding `CC(F)(F)CC(F)(F)F`, the compound was called inactive in experiment [1], in experiment [2], in experiment [3], in experiment [4], in experiment [5] and in experiment [6]. In addition, the outcome in [7], in experiment [8], in experiment [9], in experiment [10], in experiment [11] and in experiment [12] was inactive. For the same compound, the compound was classed as inactive in [15], in experiment [13], in experiment [14] and in [16].

Take `O=C(NC(=O)c1c(F)cccc1F)Nc1cc(Cl)c(F)c(Cl)c1F`: the compound was called inactive in experiment [1], in [2], in [3], in experiment [4], in [5] and in experiment [6]. Besides, the outcome in experiment [7], in experiment [8], in [9], in experiment [10], in [11] and in experiment [12] was inactive.

In the case of `Cc1ccc(CCl)cc1`, the outcome in [1], in experiment [2], in experiment [3], in experiment [4], in [5] and in [6] was inactive. Also, the call in experiment [7], in experiment [8], in experiment [9], in experiment [10], in [11] and in [17] was inactive. In addition, the call in experiment [18], in experiment [12], in [13], in experiment [14] and in experiment [16] was inactive.
